In the supplement of paper PMC11219838:
A number with no mark means an inactive call.

System: Caenorhabditis elegans L1 (N2)
Experiment: survival and reproduction score of C. elegans L1 (0: 0-10 living worms, 1: 11-20, 2: 21-50, 3: >50, 4: overgrown) (score 0-4); higher = more worms, less nematicidal, active = 1 or less; extreme values may be limits of the assay
Settings: 60 µM; 6 days; temperature: 20 °C
In short: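 Synchronized C. elegans N2 L1s (about 20 per well) were grown in 96-well plates in liquid NGM with E. coli HB101 and compound at 60 µM final (0.6% v/v DMSO), shaken sealed at 200 rpm and 20 °C for 6 days. The ordinal score for survival and reproduction counted living worms per well under a dissection microscope. The scale ran 0 (0–10 worms) to 4 (overgrown, starved), averaged over two biological replicates.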

SMILES | survival and reproduction score
Clc1ccc(-c2nc(-c3ccncc3)no2)cc1Cl | 4
CC(C)(C)c1ccc(OCc2nc(-c3ccncc3)no2)c(Br)c1 | 4
COc1ccccc1NC(=O)CSc1nnc(-c2cccc3ccccc23)o1 | 4
Cc1ccc(NC(=O)CSc2nnc(-c3ccncc3)o2)cc1Cl | 4
Cc1ccc(C(=O)Nc2ccccc2-c2nc(-c3ccncc3)no2)cc1C | 4
Cc1ccc(-c2noc(-c3ccc(Cl)cc3)n2)cc1 | 4
CCN(CC)C(=O)CSc1nnc(-c2cccc(Cl)c2)o1 | 4
Cc1ccc(OC(C)c2nc(-c3ccc4c(c3)OCO4)no2)cc1C (stereo not drawn) | 4
c1ccc(-c2nc(C3CCCCC3)no2)cc1 | 0 (active)
Cc1ccccc1CSc1nnc(-c2ccncc2)o1 | 4
Cc1ccc(SCc2nc(-c3cccnc3)no2)cc1 | 1.5
Fc1ccc(-c2noc(-c3ccc(Cl)cc3)n2)cc1 | 1 (active)
Cc1cc(OCc2nc(-c3ccc(NC(=O)c4ccc5c(c4)OCO5)cc3)no2)ccc1Cl | 4
Cc1ccccc1OCc1nc(-c2cccs2)no1 | 1 (active)
CC1CC(C)CN(C(=O)CSc2nnc(-c3cccc(Cl)c3)o2)C1 (stereo not drawn) | 4
COc1ccc(-c2noc(C3CCCCC3)n2)cc1 | 4
CCOC(=O)c1ccc(NC(=O)c2ccccc2-c2nc(-c3cccc(C)c3)no2)cc1 | 4
COc1cccc(-c2noc(-c3c(F)cccc3F)n2)c1 | 4
